Records with an inconclusive call do not appear. The source made the active and inactive calls. Calls follow the shape of the dose curve; as a rule, active = well fitted cell-killing curve with a large enough effect; inconclusive = small, poorly fitted or top-dose-only effect, or effect the other way; inactive = no such curve, though single readings can be large or run the other way.
Potency is read from the fitted curve at half-maximal effect.

A short description of the test: Quantitative High-Throughput drug screen in 47 multiple myeloma cell lines against the NCATS MIPE library collection: Karpas25_ECACC cell viability assay (AID 1918968; also: nearly all actives have a fitted effect of over 35% in size). The settings on record: Karpas25 myeloma viability, CellTiter-Glo ATP, 48 h; series mostly up to 45.8 µM. An excerpt:
PI: Beverly A. Mock Ph.D.
Laboratory of Cancer Biology and Genetics,
Center for Cancer Research, National Cancer Institute,
National Institute of Health, Bethesda, Maryland
Drug resistance and disease progression are common in multiple myeloma (MM) patients, underscoring the need for new therapeutic combinations. […] We hypothesized that effective combinations would reduce MYC expression and enhance p16 activity. […] These preclinical data identify potentially useful drug combinations for evaluation in drug-resistant MM and reveal potential mechanisms of combined drug sensitivity.
Described herein is the primary MIPE qHTS used to cherrypick compounds. Validated compounds were then further tested for potential synergistic activiy.
[1] Peat TJ, Gaikwad SM, Dubois W, Gyabaah-Kessie N, Zhang S, Gorjifard S, Phyo Z, Andres M, Hughitt VK, Simpson RM, Miller MA, Girvin AT, Taylor A, Williams D, D'Antonio N, Zhang Y, Rajagopalan A, Flietner E, Wilson K, Zhang X, Shinn P, Klumpp-Thomas C, McKnight C, Itkin Z, Chen L, Kazandijian D, Zhang J, Michalowski AM, Simmons JK, Keats J, Thomas CJ, Mock BA. Drug combinations identified by high-throughput screening promote cell cycle transition and upregulate Smad pathways in myeloma. Cancer Lett. 2023 Aug 1;568:216284. doi: 10.1016/j.canlet.2023.216284. Epub 2023 Jun 24. PMID: 37356470; PMCID: PMC10408729.
SEQUENCE No. (e.g., 1, 2, 3, etc.); […] (e.g., Cells, Incubation, Reagent, etc.); VALUE and DESCRIPTION.
1; Cells; 5 uL; white, solid bottom 1536-well Greiner assay plate.
2; Compounds; 23 nL; Kalypsis pin tool (Wako USA) equipped with a 1536-well pin head to transfer to the assay plates.
3; Incubation; 48 hours; 37C incubation.
4; Reagent;5uL; CellTiter Glo (Promega).
5; Detector; 425V; Luminescence; Viewlux PerkinElmer.
NOTES (numbers refer to Sequence numbers above)
1. The cell-based screening methods employed in this study were like those previously published. Briefly, the corresponding myeloma cell lines were screened in 1,536-well plates with 500 cells, 5-uL per well for inhibition of cell viability (assessed by measuring ATP levels with CellTiterGlo).
2. NCATS MIPE 4.0 library of approved and investigational drugs were added using the Kalypsis pin tool. Wells treated with DMSO only for 100% viability and media only wells for 0% viability were used as controls.
3. The assay plates were covered and incubated for 48 hours in a 37C, 5% CO2 incubator with controlled humidity.
4. After 48 hours, CellTilter-GloTM luminescent substrate mix (Promega) reagent was added to the assay plate and plates we incubated for 5 min at room temperature.
5. Signal was measured as median relative luminescence units on a ViewLux (PerkinElmer) multiplate reader.
[1] Heske CM, Davis MI, Baumgart JT, Wilson K, Gormally MV, Chen L, Zhang X, Ceribelli M, Duveau DY, Guha R, Ferrer M, Arnaldez FI, Ji J, Tran HL, Zhang Y, Mendoza A, Helman LJ, Thomas CJ. Matrix Screen Identifies Synergistic Combination of PARP Inhibitors and Nicotinamide Phosphoribosyltransferase (NAMPT) Inhibitors in Ewing Sarcoma. Clin Cancer Res. 2017 Dec 1;23(23):7301-7311. doi: 10.1158/1078-0432.CCR-17-1121. Epub 2017 Sep 12. PMID: 28899971; PMCID: PMC6636827.
(ATP-based viability assays read luminescence as a measure of living cells.)
Turning to `COC(=O)c1ccc2c(C(=Nc3ccc(N(C)C(=O)CN4CCN(C)CC4)cc3)c3ccccc3)c(O)[nH]c2c1`, the Potency is 11.8 µM (active).

Turning to `Nc1ccc(S(=O)(=O)Nc2ncccn2)cc1`, the Potency entry was “inactive”. The result for `CC1(C)OC2=C(C(=O)c3ccccc3C2=O)[C@H](NCc2ccccc2)[C@H]1O` reads 0.59 µM (active).

For `Cc1cc(Nc2cc(N3CCN(C)CC3)nc(Sc3ccc(NC(=O)C4CC4)cc3)n2)n[nH]1`, the Potency is 18.7 µM (active). The result for `CNc1nccc(-c2cccnc2Oc2cc(C(=O)Nc3cccc(C(F)(F)F)c3)ccc2C)n1` reads 8.33 µM (active); that for `COc1ccc(C(=O)CC2(O)C(=O)Nc3c(Cl)ccc(Cl)c32)cc1` (stereo not given), 5.26 µM (active).

As for `CCOC(=O)C1=C(C)NC2=C(C(=O)CC(C)(C)C2)C1c1ccc(-c2ccccc2)cc1` (stereo not given), the Potency is 20.9 µM (active). The result for `COc1cc(=C2C=c3ccccc3=N2)[nH]c1=Cc1[nH]c(C)cc1C` reads 0.743 µM (active); that for `CN1c2cc(O)c(N=NC(N)=O)cc2CC1S(=O)(=O)O` (stereo not given), “inactive”; that for `CCN(CC)CCCCNc1ncc2cc(-c3cc(OC)cc(OC)c3)c(NC(=O)NC(C)(C)C)nc2n1`, 10.5 µM (active). To `O=C(C=Cc1cccc(S(=O)(=O)Nc2ccccc2)c1)NO` belongs 1.08 µM (active); to `O=C1CCC[C@@H]2[C@H]3CCC[N+]4([O-])CCC[C@@H](CN12)[C@@H]34` (stereo not given in full), “inactive”; to `O=C(O)[C@H](Cc1c[nH]c2ccccc12)N1C(=O)c2ccccc2C1=O`, “inactive”.

On to `COc1ccc(F)c(F)c1C(=O)c1cnc(NC2CCN(S(C)(=O)=O)CC2)nc1N`, for which the Potency is 1.18 µM (active). The result for `Nc1ncnc2c1c(-c1cccc(OCc3ccccc3)c1)cn2C1CC(CN2CCCC2)C1` (stereo not given) reads 0.148 µM (active); that for `O=C(NCCS(=O)(=O)c1ccc(C(F)(F)F)cn1)c1ccc(Cl)cc1`, “inactive”; that for `COc1cccc2nc(-c3cccs3)nc(NN3C(=O)C=C(C)C3=O)c12`, 0.0264 µM (active). Take `CC(=O)Nc1nc(C)c(-c2ccc(Cl)c(S(=O)(=O)NCCO)c2)s1`: the Potency is 1.18 µM (active). To `CC(C)(C)OC(=O)Nc1ccc(-c2cc(C(=O)NCCCCCCC(=O)NO)no2)cc1` belongs 0.935 µM (active); to `Cc1coc2c1C(=O)C(=O)c1c-2ccc2c1CCCC2(C)C`, 8.33 µM (active). The result for `C[C@@H]1CN(CC(=O)Nc2ccc3c(c2)Cc2cccc(-c4cc(=O)cc(N5CCOCC5)o4)c2S3)C[C@H](C)O1` reads 4.18 µM (active).

For `COc1cc2c(Oc3ccc(-c4cnc(Nc5ccc(F)cc5)n(C)c4=O)cc3F)ccnc2cc1OCCCN1CCOCC1`, the Potency is 1.87 µM (active). The result for `Cc1ccc(C(=O)Nc2cccc(C(F)(F)F)c2)cc1-c1ccc2nc(NCCN3CCOCC3)ncc2c1` reads 5.26 µM (active). The result for `CNC(=O)c1nn(C)c2c1C(C)(C)Cc1cnc(Nc3ccc(N4CCN(C)CC4)cc3)nc1-2` reads 2.35 µM (active); that for `Cc1ccc(C(=O)Nc2ccc(CN3CCN(C)CC3)c(C(F)(F)F)c2)cc1C#Cc1cnc2cccnn12`, 0.935 µM (active); that for `COc1cc2c(cc1-c1c(C)noc1C)ncc1[nH]c(=O)n([C@H](C)c3ccccn3)c12`, 4.69 µM (active). The result for `COc1cccc(-c2ccc(NC(=O)C3=C(C(=O)O)CCC3)c(F)c2)c1` reads “inactive”; that for `CC=C1NC(=O)[C@H]2CSSCCC=C[C@H](CC(=O)N[C@H](C(C)C)C(=O)N2)OC(=O)[C@H](C(C)C)NC1=O`, 0.0148 µM (active). Regarding `Cc1cc(C(=O)N2CCN(c3cccc(Cl)c3)CC2)n(-c2ccccc2)n1`, the Potency is 1.32 µM (active). The result for `Cc1cc(Nc2ncnc3ccc(-c4ccc(CNCCS(C)(=O)=O)o4)cc23)ccc1Oc1ccn2ncnc2c1` reads 0.332 µM (active); that for `O=C(Nc1ncc(-c2cc(C(F)F)nn2-c2c(Cl)cccc2Cl)s1)C1CC1`, 0.662 µM (active). As to `Nc1cc(C(F)(F)F)c(-c2cc(N3CCOCC3)nc(N3CCOCC3)n2)cn1`, the Potency is 0.743 µM (active).

Turning to `Nc1ccn([C@@H]2O[C@H](CO)[C@H](O)C2(F)F)c(=O)n1`, the Potency was 3.72 µM (active). `CC1(C)O[C@@H]2C[C@@H]3[C@H]4C[C@@H](F)C5=CC(=O)C=C[C@]5(C)[C@@]4(F)[C@@H](O)C[C@]3(C)[C@]2(C(=O)CO)O1`: the Potency is 0.0074 µM (active). `Cc1[nH]c2ccccc2c1CCNCc1ccc(C=CC(=O)NO)cc1`: the Potency was 0.0209 µM (active). The result for `COc1cc2ncn(-c3cc(OCc4ccccc4C(F)(F)F)c(C(N)=O)s3)c2cc1OC` reads 13.2 µM (active); that for `Cc1cccc(C=NNc2cc(N3CCOCC3)nc(OCCc3ccccn3)n2)c1`, 13.2 µM (active); that for `CC(=O)SC[C@@H](C)C(=O)N1CCC[C@H]1C(=O)N[C@@H](Cc1ccccc1)C(=O)O`, “inactive”. To `Cc1cn2c(-c3cn[nH]c3)cnc2c(Nc2ccc(C(=O)N3CCNCC3)cc2F)n1` belongs 18.7 µM (active); to `CN[C@H]1CCc2cc(OC)c(OC)c(OC)c2-c2ccc(OC)c(=O)cc21`, 0.0105 µM (active).

These data come from PubChem BioAssay (NCATS).
